# DAT uptake mod: changed hDAT dopamine uptake under cocaine IC80, either direction, primary screen, cocaine antagonist project, cell-based, LLC-PK1 hDAT, [14C]-dopamine uptake, MLSMR. Sodium-dependent dopamine transporter (Homo sapiens), Q01959. LLC-PK1 hDAT cells, [14C]-dopamine uptake with cocaine IC80; actives deviate in either direction. B-score at 10 µM. 1.3% of 110,000 active. AID 449768, 2010;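 active means Z score or B-score, a plate-position-corrected score, falls beyond the plate's 99.7% confidence bounds, in either direction; inactive means both scores lie inside the 99.7% bounds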;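 further: scored against the spread of the other compound wells on the same plate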
# CYP2C19 inhib: blockers of cytochrome P450 2C19 activity – biochemical, luminescence, ADME assay, primary screen. P33261. CYP2C19 Supersomes, luciferin-H EGE luminescence, 30 min. inhibition, % at 5 µM. 21% of 96,000 active;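 active means CYP2C19 inhibition above a set limit at 5 µM in the primary screen, cut at about 50% in these data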;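 further: plate controls were negative control wells for no effect and 2.5 mM tranylcypromine positive control for full effect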
# Target sequence (P33261 whole entry, looked up): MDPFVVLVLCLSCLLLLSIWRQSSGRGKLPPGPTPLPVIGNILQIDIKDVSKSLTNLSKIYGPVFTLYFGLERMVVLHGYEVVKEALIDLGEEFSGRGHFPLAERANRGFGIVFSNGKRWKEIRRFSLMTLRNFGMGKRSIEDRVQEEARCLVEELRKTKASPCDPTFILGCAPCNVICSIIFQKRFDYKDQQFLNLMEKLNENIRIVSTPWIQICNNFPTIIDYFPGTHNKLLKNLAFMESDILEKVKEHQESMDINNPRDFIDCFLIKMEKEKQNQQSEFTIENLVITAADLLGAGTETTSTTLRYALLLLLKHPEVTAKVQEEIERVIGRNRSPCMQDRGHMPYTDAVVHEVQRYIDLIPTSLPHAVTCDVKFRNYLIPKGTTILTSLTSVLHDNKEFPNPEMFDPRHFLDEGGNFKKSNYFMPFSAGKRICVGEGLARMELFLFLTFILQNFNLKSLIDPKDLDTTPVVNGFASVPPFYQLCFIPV
# CYP2C9 activ: human CYP2C9 activators, primary screen, biochemical, luminescence; Cytochrome P450 2C9 (Homo sapiens), P11712; recombinant CYP2C9, luciferin-H conversion; active compounds read high; factor 1 = untreated enzyme, 0 = blocked; activation factor at 5 µM; 1.4% of 96,000 active; AID 1024, 2008;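 active means activation factor of 2 or more for CYP2C9 at a 5 µM dose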;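 further: 0 = sulfaphenazole-blocked wells and 1 = vehicle-only wells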
# CYP2C9 inh: blockers of cytochrome P450 2C9 activity – biochemical, luminescence, ADME assay, primary screen. AID 777, 2007. P11712. 20% of 96,000 active. CYP2C9 Supersomes, luciferin-H conversion. inhibition, % at 5 µM;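 active means blocking of liver enzyme CYP2C9 beyond about 50% at 5 µM, limit read from the data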
# D1 allo mod: D1 CRE-luciferase signal change, two-sided – cell-based, HEK293 D1, dopamine EC30, D1 allosteric modulator project, primary screen. D(1A) dopamine receptor (Homo sapiens), P21728. dopamine EC30 potentiation; actives deviate in either direction. B-score at 10 µM. 5.9% of 58,000 active;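 active means luminescence count or its row- and column-corrected plate score outside the 99.7% band of the plate's sample wells, on either side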
# CYP2C19 act: human CYP2C19 activators, primary screen, biochemical, luminescence | Cytochrome P450 2C19 (Homo sapiens), P33261 | recombinant CYP2C19, luciferin-H EGE luminescence; active compounds read high; 0 = fully inhibited enzyme, 1 = untreated enzyme | activation factor at 5 µM | 96,000 tested, under 10 active | AID 1025, 2008;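 active means activation factor of at least 2 at 5 µM in the primary screen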;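 further: 0 = wells with 2.5 mM tranylcypromine and 1 = vehicle-only wells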
# Numbers without * were called inactive; nt = not tested or not shown. Rows were chosen to be rich in hits. Some 28% of all compounds tested hit in one or more screens of this group.
SMILES,DAT uptake mod,CYP2C19 inhib,CYP2C9 activ,CYP2C9 inh,D1 allo mod,CYP2C19 act
Cc1ccc(-n2nnc3c(=O)n(CC(=O)NCC4CCCO4)cnc32)cc1 (configuration not stated),-0.201,-10.3,1.3,-25.5,-0.0859,1.1
COc1ccc(CNC(=O)c2ccc(S(=O)(=O)N3CCCC3)cc2)cc1OC,0.252,4.1,0.5,48.3,nt,1
O=C(NCc1ccco1)C(c1ccc(F)cc1)N(CC1CCCO1)C(=O)Cn1nnc2ccccc21 (configuration not stated),-0.03,33.1,0.7,27.6,-0.0745,0.7
COc1ccc(S(=O)(=O)NC(C)(C)C)cc1-c1nnc2c3ccccc3c(C)nn12,-1.13,65.6*,0.5,46.4,nt,0.3
Cc1ccc(NC(=O)C2C3/C=C\CCCCC32)cc1C (configuration not stated),-0.224,44.4,1,0.0,nt,0.6
O=C(Oc1ccc2[nH]cc(CCN3C(=O)c4ccccc4C3=O)c2c1)c1ccco1,2.1,23.5,0.2,75.6*,0.212,0.8
CCC(C)[C@H](N)c1nnc(SCc2cccc(F)c2)o1 (some centres not stated),0.649,61.5*,1.1,-6.2,1.39,0.4
COc1ccc(OC)c(NC2c3ccccc3C(=O)N2Cc2ccc3c(c2)OCO3)c1 (configuration not stated),-0.267,43.3,0.6,41.8,-0.145,0.6
O=C(Nc1ccc(F)cc1)N1CCN(c2ccc3nnc(-c4ccc(F)cc4)n3n2)CC1,0.0564,50.5*,0.4,55.2*,nt,0.5
O=C(CCN1CCc2ccccc2C(c2ccccc2)C1)c1ccc2c(c1)OCCO2 (configuration not stated),-0.679,29.4,0.5,54.6*,nt,0.7
COC1(c2cc(-c3ccccc3)nc(N)n2)CCCCC1,-0.00977,53.4*,0.7,31.6,0.368,0.5
Cc1ccc(NC(=O)N2CCC(=O)N2)cc1,-1.11,-10.2,1,-4.8,nt,1.1
Cc1cc(C(=O)Nc2cccc(O)c2)co1,-0.304,16.2,0.9,14.3,-0.481,0.8
Cn1c2c(c3ccccc31)CCN=C2c1ccccc1,0.307,nt,nt,nt,nt,nt
CC1CCC(NC(=O)CN2C(=O)C3CCCN3c3ncc(Cl)cc32)CC1 (configuration not stated),0.221,37.9,0.6,44.1,0.0562,0.6
CCCN1C(=O)c2ccccc2NC1c1ccc(OC)cc1OC (configuration not stated),-0.0413,63.3*,0.5,52.7*,0.124,0.4
O=C(CN1CCN(Cc2ccccc2)CC1)Nc1ccc(Cl)cn1,0.527,9.3,0.8,15.1,-0.698,0.9
Cc1cc(C)cc(N(C(C)C(=O)NCCC2=CCCCC2)S(C)(=O)=O)c1 (configuration not stated),1.8,92.0*,0.9,13.5,nt,0.1
CC1(C)CC(C)(O)P(=O)(c2ccccc2)O1 (configuration not stated),0.124,-0.5,1.3,-26.0,0.0222,1
Cc1cccc(NC2=NC3(CCCCC3)N=C(N)N2)c1C,-0.571,0.7,1.1,-10.2,-3.2,1
COc1ccc(-c2nnn(CC(=O)N(CC(=O)NCCC(C)C)c3ccccc3)n2)cc1OC,-0.0374,32.2,1.1,-8.6,1.11,0.7
CCOCCn1c(CN(Cc2ccccc2)Cc2ccccc2)nc2c1c(=O)n(C)c(=O)n2C,-1.94,76.4*,0.1,94.2*,-0.269,0.2
O=C(CN1CCOCC1)N1CCN(C(=O)CN2CCOCC2)CC1,nt,nt,nt,nt,0.151,nt
CS(=O)(=O)N(CC(=O)NCCSC1CCCCC1)c1ccc2c(c1)OCO2,0.573,69.5*,0.4,55.8*,0.201,0.3
Cc1ccc(NC(=O)N2CCN(Cc3ccc4c(c3)OCO4)CC2)cc1,0.622,34.1,0.2,81.2*,nt,0.7
SMILES,DAT uptake mod,CYP2C19 inhib,CYP2C9 activ,CYP2C9 inh,D1 allo mod,CYP2C19 act
CCC(=O)Oc1c(S(=O)(=O)c2ccc(C)cc2)c(C)nn1C(C)(C)C,0.644,68.8*,0.5,51.6*,-0.00394,0.3
COc1ccc(-c2nnc(SCc3nnc(-c4ccccc4)o3)n2-c2ccccc2)cc1,-0.286,-7.8,1,-2.3,0.183,1.1
O=C(C1CCCN(Cc2ccccc2C(F)(F)F)C1)N1CCCCC1 (configuration not stated),0.0386,24.7,0.7,33.5,nt,0.8
COc1ccc(Cn2c(SC)nc3ccccc32)cc1[N+](=O)[O-],0.932,21.8,0.7,28.4,nt,0.8
O=C1c2ccccc2C(=O)N1CCSc1nncs1,-1.03,9.6,0.9,8.5,-0.0233,0.9
CCN=C1SC(C(=O)NCCc2ccccc2)CC(=O)N1CC (configuration not stated),0.844,64.2*,1.3,-28.6,1.16,0.4
Cc1ccc2c(C)nc(NC3=NCN(C(C)C)CN3)nc2c1,nt,nt,nt,nt,-1.64,nt
CCCCC1(C)OC(=O)C(=Cc2ccc(N(C)C)cc2)C(=O)O1 (configuration not stated),0.0289,2.4,1.1,-8.2,nt,1
CCOc1ccc2nc(NC(=O)C(CC)Sc3nc(C)cc(=O)[nH]3)sc2c1 (configuration not stated),-0.0788,17.9,0.3,68.1*,0.128,0.8
CC(C)N1C(=O)CCC1C(=O)NCCc1ccccc1 (configuration not stated),-0.531,6.9,0.8,18.0,0.0486,0.9
CCS(=O)(=O)N1CCCC(C(=O)NC2CCC(C)CC2)C1 (configuration not stated),1.01,26.7,1,0.7,-0.617,0.7
O=c1c2ccccc2nc(-c2ccco2)n1CCCn1ccnc1,-0.347,69.4*,0.3,65.1*,2.26,0.3
N/C(Cc1ccc(Cl)cc1)=N\OC(=O)c1cccc2ccccc12,0.136,12.1,2*,-103.3,nt,0.9
O=CN1CCN(C(C(=O)NC2CCCC2)c2ccc(Cl)cc2)CC1 (configuration not stated),-1.19,24.9,1,-3.6,0.733,0.8
COc1cccc(C(=O)N2CCN(Cc3ccccc3C(F)(F)F)CC2)c1,0.532,95.0*,0.6,37.2,1.39,0.1
CN(Cc1ccccc1)c1nc2c(c(=O)n(C)c(=O)n2C)n1CCCc1ccccc1,1.27,88.5*,0,97.0*,0.0241,0.1
COc1cc(C(=O)N2CCCC(c3nc(-c4cccs4)no3)C2)cc(OC)c1OC (configuration not stated),0.0507,55.5*,0.5,47.0,0.166,0.4
CCS(=O)(=O)N1Cc2ccccc2CC1C(=O)NCC12CC3CC(CC(C3)C1)C2 (configuration not stated),0.66,91.5*,0.3,68.0*,nt,0.1
